# Screening data as filed in PubChem.
# SENP8 block-1 – blocks the human protease SENP8; AID 2540; hit rate 1.2% among 330,000; Q96LD8; purified SENP8, Z-RLRGG-aminoluciferin cleavage, luminescence; inhibition, % at 10 µM; in the data active = inhibition above about 50%
# LGR2 inh – Drosophila LGR2 receptor signaling inhibition. HEK293 LGR2, CRE-luciferase, bursicon-stimulated, 4 h. inhibition, % at 9.99 µM. hit rate 0.35% among 380,000. AID 720647;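 active = drop in luminescence signal, shown as inhibition above about 50% in the replicate tests, limit read from the data, passing the limit was not always enough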;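 note: agonist challenge used bursicon conditioned medium at about half maximal strength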
# SENP6 block – SENP6 protease inhibition; AID 2599; hit rate 1.8% among 330,000; Q9GZR1; inhibition, % at 10 µM; Recombinant SENP6 catalytic domain, aminoluciferin luminescence;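 active = inhibition above about 50% at the single tested dose, limit read from the data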
# Target sequence (Q9GZR1 628-1112 limits assumed): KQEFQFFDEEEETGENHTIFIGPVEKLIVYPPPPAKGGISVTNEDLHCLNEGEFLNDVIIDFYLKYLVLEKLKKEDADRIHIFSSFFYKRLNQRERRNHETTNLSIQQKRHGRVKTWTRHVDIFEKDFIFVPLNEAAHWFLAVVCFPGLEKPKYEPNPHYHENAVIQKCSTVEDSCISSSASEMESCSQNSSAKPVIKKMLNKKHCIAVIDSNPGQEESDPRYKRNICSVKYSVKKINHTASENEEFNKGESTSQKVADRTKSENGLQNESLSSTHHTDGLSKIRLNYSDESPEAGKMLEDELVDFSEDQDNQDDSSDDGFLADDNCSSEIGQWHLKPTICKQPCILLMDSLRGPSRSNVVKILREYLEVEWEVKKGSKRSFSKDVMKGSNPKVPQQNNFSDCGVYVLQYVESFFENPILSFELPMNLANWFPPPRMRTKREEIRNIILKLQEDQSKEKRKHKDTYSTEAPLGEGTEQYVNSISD
# SENP8 block-2 – blocks human SENP8 cleavage of Nedd8 substrate; Q96LD8; recombinant SENP8, Nedd8 substrate fluorescence; inhibition, % at 20 µM; hit rate 0.64% among 360,000; in the data active = inhibition mostly above about 40%, no sharp cut-off; inactive = mostly below about 27%
# HSP90 inh – inhibitors of HSP90 luciferase refolding in rabbit reticulocyte lysate; luciferase refolding luminescence, 3 h; inhibition, % at 5.6 µM; hit rate 0.91% among 290,000; AID 1789;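 active = inhibition above the screen-wide mean plus 3 SD, computed separately per campaign, cut at about 16% in these data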;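 note: inhibitors lower the luminescence because luciferase stays unfolded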
# SENP7 inh – inhibitors of human SENP7 protease; AID 434973; recombinant SENP7, Z-RLRGG-aminoluciferin luminescence, 40 min; Q9BQF6; inhibition, % at 5 µM; hit rate 1.5% among 330,000;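 active = inhibition above about 50% at the single test dose, limit read from the data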
# SENP8 conf – confirmation of human SENP8 protease inhibitors; shares compounds with SENP7 inh; Recombinant SENP8, Z-RLRGG-aminoluciferin luminescence, 60 min; inhibition, % at 12.5 µM; hit rate 40% among 6,200;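 active = mean inhibition across replicates above about 50%, limit read from the data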
# SENP6 conf – confirmation of human SENP6 protease inhibitors. shares compounds with SENP7 inh. inhibition, % at 12.5 µM. hit rate 58% among 6,200. recombinant SENP6, Z-RLRGG-aminoluciferin luminescence
# SENP7 confirm – human SENP7 inhibition, confirmed; shares compounds with SENP7 inh; recombinant SENP7, Z-RLRGG-aminoluciferin luminescence, 40 min; inhibition, % at 12.5 µM; hit rate 69% among 6,200; AID 488917
# Casp3 SENP sel – selectivity test for SENP inhibitors: human caspase-3 inhibition; purified caspase-3, Z-DEVD-aminoluciferin luminescence, 60 min; inhibition, % at 12.5 µM; hit rate 60% among 6,200; shares compounds with SENP7 inh;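 active = mean inhibition above about 50%, limit read from the data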
# Luc interf – luminescence interference (SENP counter-screen). hit rate 39% among 6,200. inhibition, % at 12.5 µM. Pre-incubated SENP8/Z-RLRGG-aminoluciferin, luciferase luminescence interference. shares compounds with SENP7 inh;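 active = mean inhibition above about 50% when retested at one dose, limit read from the data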
# Hits are given with their value; i = inactive; nt = no result shown. A selection: hits, their analogues and other compounds. The true share with any hit is near 2.3%.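 Rule for the calls, unless noted: active = mean inhibition above about 50% in the one-dose retest (limit read from the data); inactive = the rest.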
SMILES,SENP8 block-1,LGR2 inh,SENP6 block,SENP8 block-2,HSP90 inh,SENP7 inh,SENP8 conf,SENP6 conf,SENP7 confirm,Casp3 SENP sel,Luc interf
COC(=O)C[C@H]1CC[C@H](NC(=O)Nc2ccc(C(F)(F)F)cc2)[C@@H](CO)O1,nt,i,nt,nt,nt,nt,nt,nt,nt,nt,nt
O=C(Nc1ccccc1C(=O)O)c1ccc2ccccc2n1,i,nt,54,i,i,i,65,60,83,81,i
OCCCNc1ncnc2sc3c(c12)CCN(Cc1ccccc1)C3,i,i,54,i,i,i,i,i,i,i,i
FC(F)Oc1ccccc1/C=N/n1cnc2ccccc21,i,i,i,i,i,i,nt,nt,nt,nt,nt
O=C(c1ccco1)N1CCN(C(=O)C2CCCN(S(=O)(=O)Cc3ccccc3)C2)CC1 (stereo not drawn),i,nt,i,i,i,i,nt,nt,nt,nt,nt
C[C@H]1CCCCO[C@@H](CN(C)C(=O)C2CCCCC2)[C@@H](C)CN([C@@H](C)CO)C(=O)c2cc(NS(=O)(=O)c3cn(C)cn3)ccc2O1,nt,i,nt,nt,nt,nt,nt,nt,nt,nt,nt
O=c1[nH]c(C2CCN(S(=O)(=O)c3ccc4c(c3)OCCO4)CC2)nc2c1nnn2Cc1ccccc1,i,i,i,i,i,i,nt,nt,nt,nt,nt
COc1ccc2c3c(n(C)c2c1)[C@H](CO)N(C(=O)c1ccncc1)CC31CCN(S(C)(=O)=O)CC1,nt,i,nt,nt,nt,nt,nt,nt,nt,nt,nt
N#CCCCC#Cc1ccc2c(c1)COc1c3ccccc3nn1-2,90,98,93,i,nt,89,51,96,66,68,i
CCCc1nc(SCC(=O)N2CCc3ccccc3C2)c2ccccc2n1,i,i,i,i,i,98,i,i,i,i,i
Cc1ccc(NCc2nnc3n2CCCCC3)cc1,i,i,i,i,i,i,nt,nt,nt,nt,nt
Cc1occc1C(=O)N/N=C/c1cccs1,62,i,67,i,i,83,72,72,91,91,74
CO[C@H]1CN(C)C(=O)c2cc(NC(=O)Nc3cccc(F)c3)ccc2OC[C@@H](C)N(C(=O)Nc2c(C)noc2C)C[C@@H]1C,nt,i,nt,nt,nt,nt,nt,nt,nt,nt,nt
N/C(=N\OC(=O)c1ccccc1)c1cccnc1,i,i,i,i,i,56,i,i,61,72,i
Cc1ccc(OCc2nc(-c3ccccc3)no2)cc1,i,i,56,i,i,i,i,i,65,i,i
O=C(/C=C/Nc1ccc(F)c(Cl)c1)c1ccccc1,i,i,71,i,i,65,i,i,87,58,i
CC1=NN(c2ccccc2)C(=O)/C1=C/c1cccc(C)c1,i,i,i,70,i,52,i,i,i,i,i
Cc1ccsc1C1NC(=O)c2c(sc3c2CCCC3)N1 (stereo not drawn),i,nt,73.9,i,i,53.7,i,67.6,81.7,53.2,i
c1coc(-c2cnc3ccccc3n2)c1,nt,i,nt,i,nt,nt,nt,nt,nt,nt,nt
CCCOc1ccc(C(=O)NC(=S)Nc2nc3ccccc3s2)cc1,i,i,i,i,i,92,i,i,i,i,i
CS(=O)(=O)c1ccc2nc(NC(=O)c3cccc([N+](=O)[O-])c3)sc2c1,95,i,95,i,i,97,98,99,102,97,78
CCS(=O)(=O)Nc1ccc2c(c1)C(=O)N(C)C[C@H](OC)[C@@H](C)CN(C(=O)COC)[C@@H](C)CO2,nt,i,nt,nt,nt,nt,nt,nt,nt,nt,nt
N/C(=N\OC(=O)c1ccc(Cl)cc1[N+](=O)[O-])c1ccccn1,53.4,i,59.3,i,i,50.6,i,i,77.4,76.8,i
COc1ccc(C(=O)c2cc3cccc(OC)c3o2)cc1,82,i,84,i,i,83,88,86,97,76,66
COc1ccc(NC(=O)Nc2ccc3c(c2)CC(=O)N([C@@H](C)CO)C[C@H](C)[C@@H](CN(C)Cc2ccc(C(=O)O)cc2)O3)cc1,nt,i,nt,nt,nt,nt,nt,nt,nt,nt,nt
